For some assays here: Results with a measured potency or affinity are listed apart.
How the values were obtained:
Design in all cases: scale not given: direction of the effect not stated beside the values
[1] = molecular target: Protein translocase subunit SecA (Escherichia coli (strain K12)) (UniProt P10408); assay: Assay to Identify E. coli SecA ATPase Inhibitors; assay type: functional; details: 30 µM
[2] = molecular target: T1, Ubiquitin-activating enzyme e1, putative (Leishmania donovani (strain BPK282A1)) (UniProt E9BSI1); assay: Leishmania donovani Ubiquitin Activating Enzyme (LdE1); assay type: functional; details: 30 µM
T1 sequence (whole entry): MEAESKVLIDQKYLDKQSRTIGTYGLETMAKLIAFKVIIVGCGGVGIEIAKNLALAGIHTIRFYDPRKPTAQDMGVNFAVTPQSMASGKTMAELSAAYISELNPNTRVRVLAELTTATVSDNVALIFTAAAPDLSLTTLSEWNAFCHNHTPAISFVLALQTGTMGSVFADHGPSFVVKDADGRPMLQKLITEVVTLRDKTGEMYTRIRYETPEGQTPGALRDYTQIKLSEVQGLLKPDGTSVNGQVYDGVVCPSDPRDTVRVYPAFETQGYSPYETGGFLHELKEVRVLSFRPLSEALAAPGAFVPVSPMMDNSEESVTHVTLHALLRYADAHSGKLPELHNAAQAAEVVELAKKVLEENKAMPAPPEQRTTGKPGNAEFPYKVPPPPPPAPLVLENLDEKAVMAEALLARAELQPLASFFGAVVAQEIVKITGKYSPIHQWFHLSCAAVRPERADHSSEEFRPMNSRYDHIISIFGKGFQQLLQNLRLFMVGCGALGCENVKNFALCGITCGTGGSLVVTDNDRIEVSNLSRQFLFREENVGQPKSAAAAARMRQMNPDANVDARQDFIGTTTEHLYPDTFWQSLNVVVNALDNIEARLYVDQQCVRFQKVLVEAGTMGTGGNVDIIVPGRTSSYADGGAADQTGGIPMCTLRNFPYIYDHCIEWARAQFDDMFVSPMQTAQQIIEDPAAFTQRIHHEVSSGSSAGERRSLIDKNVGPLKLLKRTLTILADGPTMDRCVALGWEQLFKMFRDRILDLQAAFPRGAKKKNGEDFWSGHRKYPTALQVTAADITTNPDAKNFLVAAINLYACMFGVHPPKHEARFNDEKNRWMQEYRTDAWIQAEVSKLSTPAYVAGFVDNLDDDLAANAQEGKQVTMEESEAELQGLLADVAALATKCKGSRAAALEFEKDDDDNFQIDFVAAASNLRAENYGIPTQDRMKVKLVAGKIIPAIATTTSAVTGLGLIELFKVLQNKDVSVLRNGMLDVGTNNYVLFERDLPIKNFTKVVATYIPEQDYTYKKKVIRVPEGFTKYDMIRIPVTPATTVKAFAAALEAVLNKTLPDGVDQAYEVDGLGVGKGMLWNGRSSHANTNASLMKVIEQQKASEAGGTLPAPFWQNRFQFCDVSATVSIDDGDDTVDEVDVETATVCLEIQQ

[3] = molecular target: Sialic acid-binding Ig-like lectin 9 (Homo sapiens) (UniProt Q9Y336); assay: Hs-Siglec9 ALPHAscreen SOP 20170721; details: 10 µM
Chain of Sialic acid-binding Ig-like lectin 9 (Homo sapiens) (Q9Y336 whole entry): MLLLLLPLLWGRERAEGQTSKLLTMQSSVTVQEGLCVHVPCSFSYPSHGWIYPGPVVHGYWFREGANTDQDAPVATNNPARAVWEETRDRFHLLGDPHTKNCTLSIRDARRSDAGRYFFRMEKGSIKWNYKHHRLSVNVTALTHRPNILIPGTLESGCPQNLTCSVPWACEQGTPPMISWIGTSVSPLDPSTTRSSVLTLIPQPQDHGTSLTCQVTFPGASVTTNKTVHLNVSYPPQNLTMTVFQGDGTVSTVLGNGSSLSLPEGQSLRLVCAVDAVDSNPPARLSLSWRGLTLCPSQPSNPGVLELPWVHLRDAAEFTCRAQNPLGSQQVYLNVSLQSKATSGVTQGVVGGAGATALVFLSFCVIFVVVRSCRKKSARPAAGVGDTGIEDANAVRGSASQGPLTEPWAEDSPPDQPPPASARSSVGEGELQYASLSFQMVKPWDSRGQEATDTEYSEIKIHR

Trypanosoma cruzi = assay: Trypanosoma cruzi phosphomannomutase and mannose-1-phosphate guanylyltransferase assay; assay type: functional; details: 10 µM
[4] = molecular target: T2, Arginase-2, mitochondrial (Homo sapiens) (UniProt P78540); assay: in vitro enzyme assay to detect the production of urea directly proportional to the activity of Arginase II; assay type: functional; details: 33.3 µM; further: in the data most compounds retested in dose-response had high values
T2 sequence (whole entry): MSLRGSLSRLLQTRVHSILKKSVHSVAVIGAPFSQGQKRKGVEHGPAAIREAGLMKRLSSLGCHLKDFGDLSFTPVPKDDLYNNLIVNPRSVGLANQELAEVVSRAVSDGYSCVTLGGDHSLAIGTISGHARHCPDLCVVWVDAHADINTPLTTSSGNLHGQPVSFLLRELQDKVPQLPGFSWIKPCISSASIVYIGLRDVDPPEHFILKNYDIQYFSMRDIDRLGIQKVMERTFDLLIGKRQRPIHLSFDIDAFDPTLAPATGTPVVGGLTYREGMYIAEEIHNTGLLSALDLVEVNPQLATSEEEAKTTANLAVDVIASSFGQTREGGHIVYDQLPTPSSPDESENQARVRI

[5] = molecular target: T3, Proteasome subunit beta (Trypanosoma cruzi) (UniProt O96673); assay: Trypanosoma cruzi proteasome chymotrypsin-like activity (TcProtChymo) assay.; further: in the data most compounds retested in dose-response had high values; assay type: functional; details: 9.37 µM
T3 sequence (whole entry): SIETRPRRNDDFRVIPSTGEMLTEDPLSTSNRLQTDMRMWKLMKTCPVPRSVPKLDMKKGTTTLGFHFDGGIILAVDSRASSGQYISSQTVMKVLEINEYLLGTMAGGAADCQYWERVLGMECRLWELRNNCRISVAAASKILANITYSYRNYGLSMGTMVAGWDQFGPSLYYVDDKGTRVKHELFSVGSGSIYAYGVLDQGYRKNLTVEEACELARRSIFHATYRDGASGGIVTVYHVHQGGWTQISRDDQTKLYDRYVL

Homo sapiens = organism: Homo sapiens; assay: To identify inhibition of the IFN signalling (Jak-Stat) pathway via expression of an eGFP reporter gene under the control of an IFN-stimulated response element (ISRE) containing MxA promoter.; assay type: functional; details: 30 µM
[6] = molecular target: T4, Tyrosyl-tRNA synthetase, putative (Trypanosoma cruzi (strain CL Brener)) (UniProt Q4DSP6); assay: Trypanosoma cruzi tyrosyl tRNA synthetase (TcYRS) _High Tyrosine SOP; assay type: functional; details: 30 µM; further: in the data most compounds retested in dose-response had high values
T4 sequence (whole entry): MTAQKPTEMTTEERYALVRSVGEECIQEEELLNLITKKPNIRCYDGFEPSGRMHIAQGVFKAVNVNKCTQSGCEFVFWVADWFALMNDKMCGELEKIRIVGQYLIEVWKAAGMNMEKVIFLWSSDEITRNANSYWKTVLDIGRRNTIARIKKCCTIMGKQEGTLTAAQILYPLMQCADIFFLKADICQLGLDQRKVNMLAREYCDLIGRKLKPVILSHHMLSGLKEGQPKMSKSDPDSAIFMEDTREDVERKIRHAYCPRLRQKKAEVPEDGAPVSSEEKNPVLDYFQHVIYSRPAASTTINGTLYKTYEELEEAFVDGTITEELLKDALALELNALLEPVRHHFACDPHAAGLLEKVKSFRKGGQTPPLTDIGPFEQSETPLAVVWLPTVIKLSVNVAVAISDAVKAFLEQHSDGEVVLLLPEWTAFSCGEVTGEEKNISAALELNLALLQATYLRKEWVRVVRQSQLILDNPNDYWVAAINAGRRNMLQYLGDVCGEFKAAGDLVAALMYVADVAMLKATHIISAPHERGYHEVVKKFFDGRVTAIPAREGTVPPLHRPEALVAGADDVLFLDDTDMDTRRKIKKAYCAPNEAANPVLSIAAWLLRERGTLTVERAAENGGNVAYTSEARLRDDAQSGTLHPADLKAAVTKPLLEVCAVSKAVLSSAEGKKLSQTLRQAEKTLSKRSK

[7] = molecular target: T4, Tyrosyl-tRNA synthetase, putative (Trypanosoma cruzi (strain CL Brener)); assay: Trypanosoma cruzi tyrosyl tRNA synthetase (TcYRS) SOP; assay type: functional; details: 30 µM
[8] = molecular target: Chromo domain-containing protein 1 (Saccharomyces cerevisiae (strain ATCC 204508 / S288c) (Baker's yeast)) (UniProt P32657); assay: ScCHD-1 Enzyme Inhibition Assay; assay type: functional; details: 30 µM; further: in the data most compounds retested in dose-response had high values
Chain of Chromo domain-containing protein 1 (Saccharomyces cerevisiae (strain ATCC 204508 / S288c) (Baker's yeast)) (P32657 whole entry, the tested form may be a part): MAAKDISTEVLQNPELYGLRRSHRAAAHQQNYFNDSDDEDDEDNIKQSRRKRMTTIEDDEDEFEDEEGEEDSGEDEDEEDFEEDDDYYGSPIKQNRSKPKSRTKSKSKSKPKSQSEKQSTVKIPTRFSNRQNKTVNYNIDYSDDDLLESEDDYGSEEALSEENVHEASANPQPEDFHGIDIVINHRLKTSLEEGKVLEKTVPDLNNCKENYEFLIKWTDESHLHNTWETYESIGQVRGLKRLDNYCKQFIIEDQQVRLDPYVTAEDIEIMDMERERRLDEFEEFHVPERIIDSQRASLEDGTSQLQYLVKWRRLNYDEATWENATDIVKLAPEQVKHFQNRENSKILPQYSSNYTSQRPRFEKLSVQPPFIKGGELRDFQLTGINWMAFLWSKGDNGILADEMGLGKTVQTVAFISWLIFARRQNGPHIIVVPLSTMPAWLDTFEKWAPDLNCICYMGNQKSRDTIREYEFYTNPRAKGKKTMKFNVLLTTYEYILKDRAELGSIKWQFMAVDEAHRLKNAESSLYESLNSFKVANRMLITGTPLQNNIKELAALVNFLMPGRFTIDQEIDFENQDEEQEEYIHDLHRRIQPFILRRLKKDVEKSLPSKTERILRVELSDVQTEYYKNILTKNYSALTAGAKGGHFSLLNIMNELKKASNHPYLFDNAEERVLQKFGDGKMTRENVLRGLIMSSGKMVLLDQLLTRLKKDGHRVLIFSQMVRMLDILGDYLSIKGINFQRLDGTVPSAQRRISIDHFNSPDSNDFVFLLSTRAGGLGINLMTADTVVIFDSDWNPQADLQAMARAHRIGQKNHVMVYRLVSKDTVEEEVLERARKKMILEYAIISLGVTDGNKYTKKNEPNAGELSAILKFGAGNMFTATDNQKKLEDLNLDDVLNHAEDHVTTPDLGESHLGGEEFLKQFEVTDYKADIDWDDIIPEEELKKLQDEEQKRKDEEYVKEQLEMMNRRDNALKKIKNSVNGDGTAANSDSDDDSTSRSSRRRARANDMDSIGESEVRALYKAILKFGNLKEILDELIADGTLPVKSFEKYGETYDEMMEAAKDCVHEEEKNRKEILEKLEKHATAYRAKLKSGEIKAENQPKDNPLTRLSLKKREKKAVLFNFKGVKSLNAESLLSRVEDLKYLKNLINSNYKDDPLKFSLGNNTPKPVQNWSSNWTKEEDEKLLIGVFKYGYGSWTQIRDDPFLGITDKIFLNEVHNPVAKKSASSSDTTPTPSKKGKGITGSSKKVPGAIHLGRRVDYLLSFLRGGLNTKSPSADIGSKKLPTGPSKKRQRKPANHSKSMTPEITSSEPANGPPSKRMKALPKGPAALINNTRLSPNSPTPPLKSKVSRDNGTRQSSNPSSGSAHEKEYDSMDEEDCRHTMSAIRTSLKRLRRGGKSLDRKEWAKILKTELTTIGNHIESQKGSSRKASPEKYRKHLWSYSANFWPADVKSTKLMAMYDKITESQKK

Chain of Protein translocase subunit SecA (Escherichia coli (strain K12)) (P10408 whole entry): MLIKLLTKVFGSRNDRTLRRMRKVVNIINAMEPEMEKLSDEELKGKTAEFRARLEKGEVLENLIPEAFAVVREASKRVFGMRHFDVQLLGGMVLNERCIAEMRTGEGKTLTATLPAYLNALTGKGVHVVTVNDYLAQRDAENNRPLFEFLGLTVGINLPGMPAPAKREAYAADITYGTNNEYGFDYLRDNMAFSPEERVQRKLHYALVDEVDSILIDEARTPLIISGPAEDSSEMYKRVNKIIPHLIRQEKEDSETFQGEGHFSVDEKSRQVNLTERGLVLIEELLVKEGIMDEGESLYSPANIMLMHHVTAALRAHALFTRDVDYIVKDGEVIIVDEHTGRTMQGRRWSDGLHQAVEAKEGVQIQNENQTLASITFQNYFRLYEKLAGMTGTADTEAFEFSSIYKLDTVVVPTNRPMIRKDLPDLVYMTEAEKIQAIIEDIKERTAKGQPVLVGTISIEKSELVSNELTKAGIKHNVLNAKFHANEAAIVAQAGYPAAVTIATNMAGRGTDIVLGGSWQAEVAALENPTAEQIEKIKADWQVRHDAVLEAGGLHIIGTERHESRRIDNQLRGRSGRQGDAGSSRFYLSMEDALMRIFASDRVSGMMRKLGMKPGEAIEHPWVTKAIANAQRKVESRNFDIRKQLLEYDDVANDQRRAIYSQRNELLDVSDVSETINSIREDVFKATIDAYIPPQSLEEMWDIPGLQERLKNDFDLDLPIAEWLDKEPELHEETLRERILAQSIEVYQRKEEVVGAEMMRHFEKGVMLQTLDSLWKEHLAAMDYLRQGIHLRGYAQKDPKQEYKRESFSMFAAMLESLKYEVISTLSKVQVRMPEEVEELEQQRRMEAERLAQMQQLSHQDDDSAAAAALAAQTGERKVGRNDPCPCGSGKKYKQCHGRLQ

SMILES | Percent Effect [1] [%] | Percent Effect [2] [%] | Percent Effect [3] [%] | Percent Effect (Trypanosoma cruzi) [%] | Percent Effect [4] [%] | Percent Effect [5] [%] | Percent Effect (Homo sapiens) [%] | Percent Effect [6] [%] | Percent Effect [7] [%] | Percent Effect [8] [%]
COc1ncc(CN2CC[C@@](C)(O)[C@H](Oc3cccc(F)c3)C2)cn1 | -2.75 | 9.33 | -0.132 | -2.76 | -1.33 | 6.73 | 8.72 | 4.23 | 10 | -23.1
c1cnc(N2CCC3(CCN(CC4CC4)CC3)CC2)nc1 | -6.61 | 3.9 | -1.99 | -2.82 | -5.67 | 6.09 | -6.66 | 5.79 | 12.8 | -1.89
CC(C)c1nc(CN2CCCN(Cc3nnc(C4CC4)o3)CC2)no1 | -2.61 | 8 | -2.85 | -0.602 | 4.43 | 17.2 | 14.1 | 3.68 | 7.69 | -9.7
Cc1noc(C(C)C)c1C(=O)NCCCOC(C)C | 0.204 | 2.6 | 15.3 | 0.373 | -2.25 | 6.67 | -3.84 | 0.98 | 9.41 | -6.89
CN(C)C(=O)CN1C(=O)CCC12CCN(Cc1cccn1C)CC2 | -0.209 | -1.3 | 0.456 | 3 | -0.913 | 11.9 | 7.89 | 10.6 | 20 | -9.53
CCC1=N[C@@]2(CC[C@@H]3CN(C(=O)NCc4ccccc4)C[C@@H]32)C(=O)N1 | -4.85 | 3.9 | -3.04 | 1.66 | -4.86 | 4.33 | -16.6 | 5.79 | 5.13 | -0.556
O=C(c1ccco1)N1C[C@H]2CCCN(CC3CCOCC3)[C@H]2C1 | -3.2 | 6.49 | -2.43 | -4.77 | -1.62 | 11.9 | 1.5 | 4.74 | 15.4 | -2.11
CCc1nc(C2CCCN2C(=O)c2cc(C3CC3)[nH]n2)no1 (stereo not given) | -3.71 | 5.33 | -4.76 | -5.02 | 1.77 | -1.44 | 12.6 | 3.68 | 5.13 | -6.15
CCCn1[nH]cc/c1=N\C(=O)CN1CCOC(Cn2cc(C)cn2)C1 (stereo not given) | -8.16 | 5.33 | 3.2 | 3.61 | 0.444 | 5.85 | -3.75 | 2.63 | 7.69 | -5.89
Cc1csc(N2CCCN(C(=O)c3cnns3)CC2)n1 | -2.47 | -2.67 | -0.659 | -0.803 | -1.33 | -0.255 | -0.448 | 0.526 | 0 | 4.48
O=C(c1ccno1)N1CCC2(CC1)C(=O)N(CC1CC1)c1ccccc12 | -0.905 | -29.9 | -1.46 | -0.75 | 3.2 | 3 | 5.14 | 1.93 | 0 | -3.48
O=C(NCc1cc[nH]n1)NCC(O)COc1cccc(F)c1 (stereo not given) | -1.6 | 10.7 | -6.96 | -7.03 | -7.98 | 8.74 | 12.9 | -2.63 | 0 | -6.87
CCOc1cc(CNC(=O)N2CCC(Cc3cnn(C)c3)C2)ccn1 (stereo not given) | -2.64 | -2.56 | 1.57 | 9.11 | 0.82 | 2.13 | 4.43 | 3.35 | 6.02 | -0.605
Cc1ccc(C#N)cc1NC(=O)NC1CCCN(c2ncccn2)C1 (stereo not given) | -5.74 | 15.6 | 3.91 | -2.98 | 1.02 | -1.4 | 20.9 | 3.92 | 18.8 | -8.47
O=C(NCCNC(=O)c1scnc1Cl)c1ccccc1 | -3.41 | 16 | 3.33 | 2.01 | -0.887 | 14.2 | 9.89 | 7.89 | 17.9 | -5
CCN(CC)C1CCN(C(=O)NCc2nncn2CC)CC1 | -3.6 | 13.3 | -2.94 | 3.41 | 3.55 | 12 | 21.2 | 0.526 | 7.69 | -11.2
CCc1nc(CN(C)C2CCN(CCc3ccccn3)C2)no1 (stereo not given) | -0.239 | 21.3 | -5.99 | 4.02 | -3.55 | 22.8 | 12.5 | 6.84 | 15.4 | -14.1
COCCN1CCN(Cc2cccc(C(N)=O)c2)CC1C (stereo not given) | -2.01 | 29.3 | -8.56 | 2.81 | -2.66 | 17.6 | 16.2 | 2.63 | 12.8 | -19.1
CN(C)S(=O)(=O)N1CC[C@]2(C[C@H](Oc3cccnc3)CO2)C1 | -2.88 | 14.3 | -1.9 | 1.66 | 8.91 | 23.7 | 1.15 | 11.1 | 15.4 | -4.29
CN1[C@H](CN2CCCC2)C[C@@H]2CN(C(=O)c3cccn3C)CC[C@@H]21 | -1.76 | -1.3 | 1.42 | 0.563 | -0.457 | 0.944 | -0.498 | 10.6 | 12.5 | -6.06
Cc1cnn(C(C)C2CC2)c1NC(=O)c1ccncc1 (stereo not given) | -9.84 | -5.41 | -2.58 | -1.26 | 1.75 | 5.82 | -1.9 | -1.6 | 0 | -0.204
c1nc2n(n1)CC(NCc1csc(-c3ccsc3)n1)CC2 (stereo not given) | -1.39 | 7.69 | -4.25 | 1.97 | 9.43 | 2.3 | 6.22 | 9.09 | 20.5 | -0.275
CN1CCOC(CNC(=O)Cc2ccccc2F)C1 (stereo not given) | -1.65 | 15.4 | -3.95 | 3.47 | 4.1 | 8.11 | -18.4 | 7.18 | 25.3 | -5.49

From ChEMBL document CHEMBL3988442, “University of Dundee, Small-Polar-MMV Screening Library” (2021)
